Measurements published in PubChem BioAssay AID651814 (National Center for Advancing Translational Sciences (NCATS), 2012).
Hit rate of the full screen: of about 2,100 compounds, about 590 (28%) were called active. Roughly 42% stayed inconclusive and do not appear here. Calls follow the shape of the dose curve; as a rule, active = well fitted inhibition curve with a large enough effect; inconclusive = small, poorly fitted or top-dose-only effect; inactive = flat fitted curve, though single readings scatter. The list shows a part of the results.
Also: nearly all actives have a fitted effect of over 70% in size.
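For max response in this document: % of control where 0% means no effect; active compounds raise eYFP fluorescence by blocking Vif-driven A3F loss.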
Potency is read from the fitted curve at half-maximal effect.

The compounds below were run against DNA dC->dU-editing enzyme APOBEC-3F (Homo sapiens) (UniProt Q8IUX4) (assay: qHTS for inhibitors of Vif-A3F interactions: Cherry picks). Details: HeLa A3F-eYFP + Vif (tagged APOBEC3F with the HIV-1 protein that degrades it), eYFP fluorescence, 24 h.
DNA dC->dU-editing enzyme APOBEC-3F (Homo sapiens), sequence (Q8IUX4 whole entry, looked up): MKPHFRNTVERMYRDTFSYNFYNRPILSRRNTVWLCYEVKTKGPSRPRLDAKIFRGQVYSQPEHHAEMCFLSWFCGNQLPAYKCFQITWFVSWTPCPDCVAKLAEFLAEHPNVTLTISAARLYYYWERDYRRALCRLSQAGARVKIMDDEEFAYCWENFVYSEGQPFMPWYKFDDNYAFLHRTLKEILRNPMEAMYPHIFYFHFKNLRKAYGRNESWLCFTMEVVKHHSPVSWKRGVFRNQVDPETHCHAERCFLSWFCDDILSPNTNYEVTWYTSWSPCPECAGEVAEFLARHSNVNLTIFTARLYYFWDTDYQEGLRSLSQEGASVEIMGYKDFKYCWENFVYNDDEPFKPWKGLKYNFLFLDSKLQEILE
Outline: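 HeLa cells stably expressing A3F-eYFP plus Vif, cultured overnight, then exposed to compounds at several concentrations for 24 h at 37 deg C. Reduced Vif-driven degradation read as rising eYFP fluorescence (488 nm ex/500-530 nm em) by laser-scanning cytometry; MG132 as positive control.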
`CN(C)c1ccc(/C=C/c2ccncc2)cc1` was tested, and the max response was -29.1% (inactive). For `O=C(O)c1ccccc1N/N=C/c1c(Sc2nnnn2-c2ccccc2)nc2ccccn2c1=O`, the Potency was 9.94 µM (active). In the case of `CCN(c1ccc(NC(=O)CCc2nc3sc4c(c3c(=O)[nH]2)CCCC4)cc1)C(C)C`, the max response is reported as -16.9% (inactive). `Cc1ccc(S(=O)(=O)C(C#N)c2nc3ccccc3nc2N2CCCC2)cc1` (stereo unspecified) was tested, and the max response was -28.7% (inactive). In the case of `Cc1ccc(NC(=O)Cc2ccc(-n3cccc3)cc2)c(C)c1`, the max response is reported as -1.25% (inactive). `CNC(=S)N/N=C(\C)c1ccc(Cl)s1` was tested, and the max response was -3.1% (inactive). In the case of `O=CNc1ccc2c3c(cccc13)-c1ccccc1-2`, the Potency is reported as 14 µM (active). `Cc1ccc(/C=C/c2ccc(N(C)C)cc2)[n+](C)c1` was tested, and the Potency was 8.86 µM (active). `Cc1ccc(S(=O)(=O)N2CCCCC2CCNC(=O)C(=O)NCc2ccco2)cc1` (stereo unspecified) was tested, and the max response was -26.1% (inactive). For `CCCCCCN1C[C@H](O)[C@@H](n2cc(COC(=O)c3ccccc3)nn2)C[C@@H]1c1ccc(C)cc1`, the max response was -0.173% (inactive). For `Cc1cc2nc(SCCOC(=O)Nc3cccc(Cl)c3)nc(C)c2cc1C`, the max response was 3.73% (inactive). With `Nc1c(C(=O)c2ccc(Cl)cc2)sc2nc3c(cc12)CCC3` the Potency was 23.1 µM (active). With `O=[N+]([O-])c1ccc(N/N=C\c2cccn2-c2ccccc2)nc1` the Potency was 14 µM (active). `O=[N+]([O-])c1ccc(C2=NN(c3ccccc3)C(c3ccco3)C2)cc1` (stereo unspecified) was tested, and the Potency was 1.25 µM (active). With `CNC(=O)C(Sc1nc(C)nc2c1oc1ccccc12)C(C)=O` (stereo unspecified) the max response was -18.1% (inactive). In the case of `Cc1cc(C)cc(Oc2nc(C(F)(F)F)nc3ccccc23)c1`, the max response is reported as -26.3% (inactive). In the case of `Nc1c(C(=O)C2CC2)sc2nc(-c3cccs3)cc(C(F)(F)F)c12`, the Potency is reported as 1.64 µM (active). `CCCCN1C(=O)c2cccc3cc(O)cc(c23)C1=O` was tested, and the max response was -4.14% (inactive). `Cc1cccc(C(=O)NC(=S)N2CCc3ccccc3C2)c1` was tested, and the max response was 0.715% (inactive). For `O=C1COc2ccc(C(=O)CSc3nc4ccccc4c(=O)n3-c3ccc(Cl)c(Cl)c3)cc2N1`, the Potency was 18.4 µM (active). `CC(=O)N1CCc2nc3sc(C(=O)c4ccc(F)cc4)c(N)c3c(C(F)(F)F)c2C1` was tested, and the Potency was 20.6 µM (active). In the case of `O=S(=O)(Nc1ccc(C(O)(C(F)(F)F)C(F)(F)F)cc1)c1ccc(Cl)c2nonc12`, the Potency is reported as 12.5 µM (active). `COCCCN(C(C)=O)c1nc(-c2ccc(OC)cc2)cs1` was tested, and the max response was -29.1% (inactive). For `COc1ccc(-n2c(O)c(/C=N/NS(=O)(=O)c3cc(C)ccc3C)c3ccccc3c2=O)cc1OC`, the Potency was 14.6 µM (active). For `CC(=O)Nc1ccc(S(=O)(=O)Nc2nc3ccccc3nc2Sc2nncn2C)cc1`, the max response was -12.8% (inactive). With `CN(C)S(=O)(=O)c1ccc(N2CCCC2)c(C(=O)N2CCN(S(=O)(=O)c3ccc(F)c(F)c3)CC2)c1` the max response was 3.41% (inactive). In the case of `CCN(CC)S(=O)(=O)c1cc([N+](=O)[O-])ccc1N=Nc1c(O)[nH]c2ccccc12`, the Potency is reported as 16.4 µM (active). For `CC(=O)c1cccc(NC(=S)N2c3ccccc3CC2C)c1` (stereo unspecified), the max response was 9.61% (inactive). With `O=C(Nc1ccccc1-c1nc2ccccc2[nH]1)c1ccc(N2C(=O)CCC2=O)cc1` the Potency was 18.4 µM (active). In the case of `N#Cc1c(C(F)(F)F)cc(-c2ccco2)nc1SCc1ccccn1`, the Potency is reported as 10.3 µM (active). `O=C1Nc2ccc(Br)cc2C12NNc1ccccc1O2` (stereo unspecified) was tested, and the Potency was 14 µM (active). With `C[N+](C)(C)CCC(=O)N1C/C(=C/c2ccccc2)C(=O)/C(=C\c2ccccc2)C1` the max response was -12.6% (inactive). `Cc1ccc(N=C2NC(=O)CC(C(=O)Nc3ccc4c(c3)OCO4)S2)cc1` (stereo unspecified) was tested, and the max response was -22.7% (inactive). For `O=C(NCc1ccccc1C(F)(F)F)c1cccc2c1C(=O)c1ccc(N3CCC(N4CCCCC4)CC3)cc1S2(=O)=O`, the Potency was 16.4 µM (active). With `Oc1sc(C=Nc2ccc(F)cc2)c2ccccc12` the Potency was 4.11 µM (active). With `O=C1/C(=C\c2cc([N+](=O)[O-])ccc2O)SC(=S)N1Cc1ccc(Cl)cc1` the Potency was 20.6 µM (active). With `CCN(Cc1ccccc1)c1ccc(/C=C(\C#N)c2ccccn2)cc1` the max response was -7.46% (inactive). For `O=C(NCC1CCCO1)c1nn2c(C(F)(F)F)cc(-c3cc(Br)cs3)nc2c1Br` (stereo unspecified), the Potency was 11.6 µM (active). With `CSc1cccc(NC(=O)c2cc3c(COC(C)=O)cnc(C)c3oc2=O)c1` the max response was -5.04% (inactive). In the case of `C/C(=N\NC(=O)c1cc(-c2ccncc2)nc2ccccc12)c1ccc(N2CCOCC2)cc1`, the max response is reported as -14.9% (inactive). With `CN(C)c1ccc(C=Cc2nccc3ccccc23)cc1` the Potency was 11.2 µM (active). In the case of `O=C(Nc1nc(NC(=O)c2ccco2)n(-c2ccccc2)n1)c1ccccc1`, the max response is reported as -10.5% (inactive). `Nc1nc(-c2cc(O)ccc2[N+](=O)[O-])cc(-c2ccccc2)c1[N+](=O)[O-]` was tested, and the Potency was 12.5 µM (active). With `O=C(COC(=O)C12CC3CC(CC(Cl)(C3)C1)C2)N1CCCCC1` the max response was 1.53% (inactive). `COc1cccc(N2CCN(Cc3nc4scc(-c5ccccc5)c4c(=O)[nH]3)CC2)c1` was tested, and the Potency was 17.7 µM (active). With `CC(=O)Oc1ccc(N2C(=O)c3cccc4c([N+](=O)[O-])ccc(c34)C2=O)cc1` the max response was -15.1% (inactive). For `CCOC(=O)c1cnc(-n2nc(C)cc2C)nc1NNc1cc(C)nc(-c2ccccc2)n1`, the max response was 0.647% (inactive). In the case of `O=C1N/C(=N\N=C\c2ccco2)SC1Cc1ccccc1[N+](=O)[O-]` (stereo unspecified), the max response is reported as -0.95% (inactive). `COC(=O)c1sccc1S(=O)(=O)N(CC(=O)Nc1cc(F)ccc1F)c1ccc(C)c(C)c1` was tested, and the max response was 4.72% (inactive). In the case of `CCOC(=O)c1c(CC(C)C)csc1/N=C/C1C(=O)CCCC1=O`, the max response is reported as -3.21% (inactive). `C/C(=N\NC(=O)C(C)n1nc(C)c([N+](=O)[O-])c1C)c1ccccc1O` (stereo unspecified) was tested, and the max response was 0.94% (inactive). For `CCN1C(=S)SC(=O)C1=C1C=C(C)N(Cc2ccco2)C(C)=C1`, the Potency was 17.7 µM (active). `O=C1S/C(=C/c2ccc(N3CCOCC3)o2)C(=O)N1Cc1ccc(F)cc1` was tested, and the Potency was 2.8 µM (active). `CCN(CC)c1nc2cc(OC)ccc2cc1C#N` was tested, and the max response was -15.5% (inactive). In the case of `O=C(Cn1ncc(Cl)c(Cl)c1=O)N1CCN(S(=O)(=O)c2ccc3ccccc3c2)CC1`, the max response is reported as -29% (inactive). For `COc1ccc(OC)c(NC(=O)c2sc3nc(Cc4ccccc4)cc(C(F)(F)F)c3c2N)c1`, the Potency was 8.2 µM (active). With `CCCCCCCNc1ccc(/C=C/c2ccnc3ccccc23)cc1` the Potency was 20.6 µM (active). In the case of `C[n+]1ccc(/C=C/c2cc[n+](C)c3ccccc23)c2ccccc21`, the Potency is reported as 11.6 µM (active). `CCCN1CCc2c(sc(NC(=O)c3ccc(S(=O)(=O)N(C)c4ccccc4)cc3)c2C(=O)NC)C1` was tested, and the Potency was 23.1 µM (active). With `O=S(=O)(Nc1nc2ccccc2nc1N1CCN(c2ccccn2)CC1)c1ccc(Cl)cc1` the Potency was 18.4 µM (active). In the case of `CN(C)C(=O)c1cccc(-c2cnc3c(NC=O)cc(-c4ccccc4F)cn23)c1`, the max response is reported as -4.66% (inactive). `CCCCOc1nc2ccccc2nc1NS(=O)(=O)c1ccc(F)cc1` was tested, and the max response was 5.01% (inactive). With `Cc1cc(NC(=O)/C(C#N)=C/c2ccc(-c3ccc(SC(F)F)cc3)o2)n(-c2ccccc2)n1` the Potency was 3.66 µM (active). For `COc1ccc(N=Cc2c(O)c3ccccc3n2C(C)=O)cc1`, the Potency was 20.6 µM (active). For `CN(C)c1ccc(/C=C/c2cc(N(C)C)nc3ccccc23)cc1`, the Potency was 9.2 µM (active). With `Cc1ccc2oc(/N=C(\N)NC(=O)C(C)(C)C)nc2c1` the max response was -3.74% (inactive). With `Nc1c(C(=O)c2ccccc2)sc2nsc(SCCN3CCCC3)c12` the Potency was 14 µM (active). For `CCN(CC)c1ccc2c(c1)oc(=O)c1c(Cl)cc(=O)oc12`, the Potency was 20.6 µM (active). For `CCOC(=O)COn1c(=O)c(-c2ccc(Br)cc2)[n+]([O-])c2ccccc21`, the max response was 3.1% (inactive). `COCCCNc1nc2ccccc2nc1NS(=O)(=O)c1ccccc1` was tested, and the max response was -2.62% (inactive). `Cc1ccc(C(=O)CCC(=O)OCC(=O)Nc2ccccc2SCC#N)cc1` was tested, and the max response was -8.08% (inactive). In the case of `CCOC(=O)c1ccc(NC(=O)CSc2nc(-c3cccs3)cc(C(F)(F)F)c2C#N)cc1`, the Potency is reported as 16.4 µM (active). For `N#Cc1c(Nc2ccccc2)[n+]([O-])c2ccc(Cl)cc2[n+]1[O-]`, the max response was -2.22% (inactive). In the case of `Oc1ccc(C=NNC(=S)Nc2ccc(F)cc2)c(O)c1`, the max response is reported as -2.9% (inactive). For `S=C(NN=Cc1ccccn1)Nc1ccccn1`, the max response was 1.89% (inactive). With `Clc1ccc(/C=N/NC2=Nc3cccc4cccc2c34)cc1` the Potency was 14.6 µM (active). `Cc1csc(NC(=O)CCC(=O)N(CC(=O)NC2CCCC2)Cc2ccccc2)n1` was tested, and the max response was 0.176% (inactive). With `CCS(=O)(=O)N1N=C(c2ccc(C)cc2)CC1c1cc2ccc(OC)cc2nc1Cl` (stereo unspecified) the max response was -11.9% (inactive). `COc1ccc(C2CC(c3ccncc3)=NN2c2ccc(S(N)(=O)=O)cc2)cc1` (stereo unspecified) was tested, and the Potency was 16.4 µM (active). `Cc1ccc2c(/C=C/c3c[nH]c4ccccc34)ccnc2c1C` was tested, and the Potency was 14.6 µM (active). With `C(=C\c1c[nH]c2ccccc12)/c1nccc2ccccc12` the Potency was 10.3 µM (active). With `C(=Cc1c[nH]c2ccccc12)c1nccc2ccccc12` the Potency was 20.6 µM (active). `c1ccc2c(c1)nc(N1CCOCC1)c1nnnn12` was tested, and the max response was -7.94% (inactive). With `O=C(Nc1ncccn1)c1ccc([N+](=O)[O-])o1` the max response was -18.8% (inactive). For `N#CCc1ccc(NC(=O)/C=C/c2ccc([N+](=O)[O-])o2)cc1`, the Potency was 4.11 µM (active). In the case of `CCOC(=O)CCc1ccc(NC(=O)/C=C/c2ccc([N+](=O)[O-])o2)cc1`, the Potency is reported as 8.2 µM (active). In the case of `COC(=O)c1sc(NC(=O)c2ccc([N+](=O)[O-])o2)c(C#N)c1C`, the max response is reported as -29.9% (inactive). With `Nc1ccccc1C=C1Cc2ccccc2C1=O` the Potency was 11.6 µM (active). With `CCN1C/C(=C/c2cccc([N+](=O)[O-])c2)C(=O)/C(=C/c2cccc([N+](=O)[O-])c2)C1` the max response was -17.2% (inactive). `O=C1C(=Cc2ccccc2[N+](=O)[O-])Cc2ccccc21` was tested, and the Potency was 18.4 µM (active). In the case of `O=[N+]([O-])c1ccccc1C=NNC(=S)NN=Cc1ccccc1[N+](=O)[O-]`, the max response is reported as -27.9% (inactive).
